Screen size: about 360,000 compounds; about 3,100 (0.86%) were called active. The list comes from a sample in which actives are over-represented; it also holds similar structures and randomly drawn compounds. Unmarked numbers belong to inactive results.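 How the source made its calls: active means inhibition or corrected inhibition above about 18%, plus a signal ratio from 0.5 to 1.5 (limit read from the data, passing the limit was not always enough); inactive means the rest.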

A word on the inhibition: it is the relative decrease from the control value, in per cent.

The assay deals with Neuropilin-1 (Homo sapiens) (UniProt O14786). Put plainly: NRP-1/CendR peptide interaction modulators – biochemical, fluorescence polarization, uHTS, primary screen (AID 602438). As to conditions: FAM-RPARPAR peptide binding to NRP-1, fluorescence polarization; at 25 µM; active compounds read high.
Chain of Neuropilin-1 (Homo sapiens) (O14786 whole entry, looked up): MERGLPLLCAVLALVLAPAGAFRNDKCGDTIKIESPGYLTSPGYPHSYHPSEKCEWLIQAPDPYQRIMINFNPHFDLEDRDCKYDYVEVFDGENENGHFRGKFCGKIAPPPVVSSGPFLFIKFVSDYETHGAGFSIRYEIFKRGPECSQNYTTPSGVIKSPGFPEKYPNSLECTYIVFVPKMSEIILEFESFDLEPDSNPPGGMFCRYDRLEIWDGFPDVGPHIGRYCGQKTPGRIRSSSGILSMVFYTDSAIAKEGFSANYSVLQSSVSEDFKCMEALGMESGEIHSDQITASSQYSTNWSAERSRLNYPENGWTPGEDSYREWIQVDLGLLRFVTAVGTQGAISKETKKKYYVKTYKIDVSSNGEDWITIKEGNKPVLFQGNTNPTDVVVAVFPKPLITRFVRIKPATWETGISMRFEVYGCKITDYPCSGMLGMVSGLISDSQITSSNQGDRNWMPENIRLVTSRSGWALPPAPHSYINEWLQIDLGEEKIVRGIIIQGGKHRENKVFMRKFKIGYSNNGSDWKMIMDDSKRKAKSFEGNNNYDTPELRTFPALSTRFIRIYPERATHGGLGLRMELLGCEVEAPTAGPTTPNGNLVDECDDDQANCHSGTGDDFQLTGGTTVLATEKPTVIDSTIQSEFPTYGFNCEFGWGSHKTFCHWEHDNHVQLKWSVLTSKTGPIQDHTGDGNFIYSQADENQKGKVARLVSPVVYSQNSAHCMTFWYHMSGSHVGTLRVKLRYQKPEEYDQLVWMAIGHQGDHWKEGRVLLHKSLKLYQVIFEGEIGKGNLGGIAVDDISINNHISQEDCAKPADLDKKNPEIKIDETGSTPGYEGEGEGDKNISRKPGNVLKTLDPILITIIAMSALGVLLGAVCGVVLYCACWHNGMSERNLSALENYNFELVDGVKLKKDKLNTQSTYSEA
For `COc1ccc(C2=Nn3c(nnc3-c3ccccc3OC)SC2)cc1OC1CCCC1`, the inhibition is 2.4%. In the case of `CN1CCCc2cc(C#N)c(=O)[nH]c21`, the inhibition was 4.8%. Take `Cc1ccc(F)c(S(=O)(=O)NC(=O)C2(C)CCN2C(=O)c2ccco2)c1` (stereo not given): the inhibition is 24.2% (active). `N#CCCN(CCC#N)c1nnc(-c2ccccc2)s1`: the inhibition was 0.8%. In the case of `CC(C)Oc1ccc(CC(=O)NNC(=S)Nc2ccc(Br)cc2)cc1`, the inhibition is 1.7%. For the molecule `COc1nc(-c2ccc(Cl)cc2)ccc1-c1noc(-c2cccs2)n1`, the inhibition was 49.1% (active). Take `N#Cc1ccc(C(=O)Nc2nc(-c3cccs3)c(C(=O)C(F)(F)F)s2)cc1`: the inhibition is 2.3%. As to `CCC(=O)c1cn(CCOc2ccccc2OC)c2ccccc12`, the inhibition is -7%. Turning to `COc1ccc(OC)c(S(=O)(=O)Nc2c(C)nn(C)c2C)c1`, the inhibition is 16.5% (active). As for `COC(=O)c1cccc(N(C(=O)CNC(=O)c2cccs2)C(C(=O)NCC2CCCO2)c2ccc(OC)c(OC)c2)c1` (stereo not given), the figure is 6.4%. As for `CC(=O)N1CCC(C(=O)OCc2ccc(Cl)cc2)(c2ccccc2)CC1`, the figure is -3%; as for `COC(=O)c1c(C)[nH]c(C(=O)/C=C/c2ccc(Cl)cc2)c1C`, 41% (active); as for `CCOC(=O)CSc1nc(N2CCOCC2)c2c(c1C#N)CC(C(C)C)OC2` (stereo not given), -2%. On to `COc1ccccc1C(=O)COC(=O)COc1ccc(C#N)cc1`, for which the inhibition was 28.5% (active).

`COc1ccc(CCN=C2SCC(=O)N2C)cc1OC`: the inhibition is 0.9%. For `CC(C)(C)NC(=O)C(c1ccncc1)N(C(=O)CNC(=O)c1ccco1)c1ccc2c(c1)OCO2` (stereo not given), the inhibition is 4%. On to `CCNC(=S)N(CCc1c(C)[nH]c2ccc(C)cc12)Cc1ccco1`, for which the inhibition was -23.4%. For `CCc1nonc1NC(=O)c1oc2ccc(Cl)cc2c1C`, the inhibition was 13.2%. Regarding `CCOC(=O)[C@]12CCC=C1N(Cc1ccccc1)C(=O)[C@H](CC(=O)N1CCCC1)C2`, the inhibition is -23.1%. Take `Cc1cc(OC(C)C(=O)NC2CC(C)(C)NC(C)(C)C2)c2c(C)cc(=O)oc2c1` (stereo not given): the inhibition is 1.2%. For `COc1cccc(N(C(=O)CNC(=O)c2ccco2)C(C(=O)NC2CCCCC2)c2cccnc2)c1` (stereo not given), the inhibition is 5.7%. As for `COC(=O)c1c(C)[nH]c(C(=O)NCCc2ccc(S(N)(=O)=O)cc2)c1C`, the figure is -1.4%.

Take `Cc1ccc(-c2ccc(C3=CC(=O)CC(C)(C)C3=O)cc2)cc1`: the inhibition is 4.5%.

Take `C/C=C/C(=O)Nc1ccc(N2CCN(c3ccc(C(F)(F)F)cn3)CC2)nc1`: the inhibition is 6.8%. In the case of `CC(C)Oc1ccc(C(CC(=O)N2CCOCC2)C(C)C)cc1` (stereo not given), the inhibition was 9%. As for `O=C(c1ccc(N2CCOCC2)c([N+](=O)[O-])c1)N1CCN(S(=O)(=O)c2cccs2)CC1`, the inhibition was -14%. `O=C(CSc1ccc(-c2ccc(-n3cccn3)cc2)nn1)Nc1ccc([N+](=O)[O-])cc1`: the inhibition was 15.2%. As to `O=S(=O)(c1ccc(Br)cc1)c1nc(-c2ccccc2)oc1N1CCOCC1`, the inhibition is 0.9%. As for `CCCc1cc(=O)oc2c(C)c(OCC(=O)NCc3ccccn3)ccc12`, the figure is -1%; as for `COc1ccc(C(=O)NC2CC(C)(C)NC(C)(C)C2)cc1OC`, -3.8%; as for `COC(=O)CCCC1=CC2=CC(=O)C(C)(OC(=O)c3cccs3)C(=O)C2=CN1CC1CC1` (stereo not given), 36.2% (active).

Take `Cc1cc(C(C)(C)C)cc(S(=O)(=O)Nc2ccc(C(=O)O)cc2)c1C`: the inhibition is 7.7%. As for `Cc1ccc(S(=O)(=O)NNC(=O)Nc2cccc3ccccc23)cc1`, the inhibition was 1.8%. Take `COc1ccc(C2CC(c3cccs3)=NN2C(=O)CSc2nncs2)cc1OC` (stereo not given): the inhibition was 28.8% (active). Next, `COc1ccc(CN2C(CC(=O)Nc3cccnc3)c3ccc(C(F)(F)F)cc3S2(=O)=O)cc1` (stereo not given): 0.3%; `COc1ccc(CN(C)C(=O)Cc2c[nH]c3ccccc23)c(OC)c1OC`: -1.4%. As to `CCc1ccnc(NC(=O)Nc2ccc(OCc3ccccc3)cc2)c1`, the inhibition was 2.7%. On to `Cc1ccc(S(=O)(=O)NNC(=O)/C=C/c2cccc(F)c2)cc1`, for which the inhibition was 20.7% (active). As for `Cc1cc(C)cc(N(CCC#N)C(=O)CN2C(=O)NC3(CCCC3)C2=O)c1`, the figure is -5.9%; as for `COc1ccc(Nc2nc(-c3cccnc3)nc3ccccc23)cn1`, 55.4% (active); as for `COc1ccc(N(CC(=O)NCCSCc2cccc(Cl)c2)S(C)(=O)=O)cc1`, -7.7%. As to `CCOC(=O)N1CCN(Cc2nc3c(c(=O)n(C)c(=O)n3C)n2Cc2ccccc2)CC1`, the inhibition is -7.4%. In the case of `COc1cccc(CNC(=O)C2CCN(S(=O)(=O)c3cccc4cccnc34)CC2)c1`, the inhibition was -3%. With `CCOC(=O)N1CCN(C(=O)Cn2cnc3ccccc3c2=O)CC1`, the inhibition was 3.1%. As for `CC(C)(C)c1cc(=O)n2c(nc3ccccc32)[nH]1`, the inhibition was 3.4%. Consider `COc1cc(/C=C/c2ccc(/C=C/c3cc(OC)c(OC)c(OC)c3)cc2)cc(OC)c1OC`, for which the inhibition was 20.5% (active). For the molecule `CCOC(=O)N1CCN(CC(=O)n2c(C)c(C)c3ccccc32)CC1`, the inhibition was 4.2%. `Cc1ccc(F)c(S(=O)(=O)NC(=O)C2(C)CCN2C(=O)CCc2cccs2)c1` (stereo not given): the inhibition is 0.1%. In the case of `Cc1nnc(SC(C)C(=O)Nc2ccc(S(=O)(=O)NC3CCCCC3)cc2)s1` (stereo not given), the inhibition is 25.4% (active). Take `CCN(Cc1ccncc1)C(=O)CCc1ccccc1`: the inhibition is 9.5%. Next, `O=C(OCc1ccc([N+](=O)[O-])cc1)c1ccccn1`: 28.2% (active). Take `CCOC(=O)CSc1ccccn1`: the inhibition was 2.8%. As for `CC(=O)/C(=N\Nc1ccc(Cl)cc1Cl)Sc1cccc2cccnc12`, the figure is 61.1% (active); as for `Cc1cc(C)c(S(=O)(=O)N2CCCC2CNC(=O)c2ccc3c(c2)OCO3)c(C)c1` (stereo not given), -6.7%. Regarding `CCOC(=O)C1(Cc2ccccc2C)CCCN(C(=O)CN2C(=O)CSC2=O)C1` (stereo not given), the inhibition is 5.9%. Consider `Cc1cccc(C)c1NC(=O)C1(N(C(=O)c2ccccn2)c2ccc(O)cc2)CCCCC1`, for which the inhibition was -2.4%. With `Cn1c(=O)c2c(nc(OCc3cccnc3)n2Cc2ccccc2)n(C)c1=O`, the inhibition is 28.5% (active).

For the molecule `Cc1ccc2cccc([N+](=O)[O-])c2n1`, the inhibition is -4.4%. As for `Cc1cc(C)c(CN2CCN(C(=O)Cn3ccc(NC(=O)OCc4ccccc4)nc3=O)CC2)c(C)c1`, the inhibition was 3.3%. With `COc1ccc2c(c1)C(NS(=O)(=O)OCC(Cl)(Cl)Cl)CCC2` (stereo not given), the inhibition was 20.7% (active). `Cc1ccn2c(c1)nc(=O)c1cc(S(=O)(=O)N3CCC(C)CC3)ccc12`: the inhibition was -3.9%. Turning to `CCc1nc(SCC(=O)Nc2ccccc2OC)n[nH]1`, the inhibition is 4.2%. `COc1ccc(S(=O)(=O)NC(C)C(=O)NCc2ccncc2)cc1Cl` (stereo not given): the inhibition was 22.5% (active). For `Cc1ccc(S(=O)(=O)/N=C2\C=C(NS(=O)(=O)c3ccc(C)cc3)C(=O)c3ccccc32)cc1`, the inhibition is 24.8%. `Cc1ccc(S(=O)(=O)NC2(C(F)(F)F)NC(=O)N(CCc3ccccc3)C2=O)cc1` (stereo not given): the inhibition is 11.7%. Turning to `COc1cccc(CNC(=O)CN(C)S(=O)(=O)c2ccc3c(c2)c(=O)n(C)c(=O)n3C)c1`, the inhibition was -1.6%. Take `O=C(CP(=O)(c1ccccc1)c1ccccc1)N1CCOCC1`: the inhibition was 12.2%.

Turning to `Cc1ccc(S(=O)(=O)N2CCC(=O)N([C@H](COCc3ccccc3)Cc3ccccc3)CC2)cc1`, the inhibition was -15.7%. Turning to `COc1ccc(NC(=O)c2ccccc2CC[N+](=O)[O-])cc1`, the inhibition is 5.3%. On to `COc1ccc(C2CC(c3cccs3)=NN2C(=O)COC(=O)c2cc3ccccc3cc2O)cc1OC` (stereo not given), for which the inhibition is 6.7%.

As to `Nc1c(C(=O)c2cccs2)sc2nsc(SCCN3CCCCC3)c12`, the inhibition was 131%. On to `CCOC(=O)c1cnn(Cc2ccccc2Cl)c1N`, for which the inhibition is -3.4%. `COc1cc(/C=C/C2=CC(C)(C)NC(=S)N2)cc(OC)c1OC`: the inhibition is 3.9%. Take `COc1ccccc1CNC(=O)C1Cc2ccccc2C(=O)O1` (stereo not given): the inhibition was -8.4%. For `COc1ccc(Cn2c(=O)sc3ccccc32)cc1OC`, the inhibition was -6.5%. For the molecule `CCCNC(=O)COc1coc(CN2CCN(Cc3ccccc3)CC2)cc1=O`, the inhibition was 22.7% (active). Next, `CCCCCNC(=O)c1cccnc1SCC(=O)Nc1ccccc1OC`: -0.3%. As for `Cc1ccc(C(C(=O)NCC2CCCO2)N(C(=O)c2snc(C(N)=O)c2N)c2ccc(C(C)C)cc2)o1` (stereo not given), the figure is -5.9%. For `CC(C)NC(=O)c1ccccc1S(=O)c1ccccc1C#N` (stereo not given), the inhibition was -10.3%. For the molecule `Cc1ccc(S(=O)(=O)NC(C)C(=O)NCc2ccc(Cl)cc2)cc1` (stereo not given), the inhibition is -8.1%.

Take `CCOC(=O)c1c(C)nn(-c2ncccc2NC(=O)CCC(=O)O)c1C`: the inhibition was 21.7%. As for `COc1ccc(NC(=O)c2cc(=O)[nH]c3ccccc23)cc1S(=O)(=O)N1CCOCC1`, the figure is 26.2% (active).

Regarding `CC(C)(C)C(=O)c1cnc(Nc2ccccc2)s1`, the inhibition is 37.4% (active).

`O=C(NC1CCCC1)C(NS(=O)(=O)c1ccc(Br)s1)c1ccccc1` (stereo not given): the inhibition is -3%.

`Cc1cc(/C=N/NC(N)=O)c(C)n1C1CCCCC1`: the inhibition is -11.5%. Regarding `COC(=O)Cc1nc2c(N)nc(N)nc2[nH]c1=O`, the inhibition was 26.3% (active). As to `COc1nc(OC)nc(N(C)CCO)n1`, the inhibition is 14.8%. Regarding `Cc1ccccc1Cn1c(C)c(C(=O)NCc2cccc(C(F)(F)F)c2)sc1=O`, the inhibition was -0.6%. Regarding `COCCn1c(SCc2nc3cc(OC)c(OC)cc3c(=O)[nH]2)nnc1-c1ccncc1`, the inhibition is 14.6%. For the molecule `Cc1ccc(OCC(=O)Nc2ccc(C(=O)O)cc2NC(=O)COc2ccc(C)c(C)c2)cc1C`, the inhibition was 0.7%.
